Our source for the Potency values is ChEMBL document CHEMBL1201862, “PubChem BioAssay data set” (2004).

Screen size: about 400,000 compounds; about 2,100 (0.53%) were called active. About 14% were inconclusive and are not listed. The rule behind the calls is not given here. The entries come from a sample that favours actives as a whole.

The target of this test is Ataxin-2 (Homo sapiens) (UniProt Q99700). In words: qHTS for Inhibitors of ATXN expression. The test is classed as functional. On the technique in general: In qHTS, concentration-response curves come from the screen itself.
Ataxin-2 (Homo sapiens), sequence (Q99700 whole entry): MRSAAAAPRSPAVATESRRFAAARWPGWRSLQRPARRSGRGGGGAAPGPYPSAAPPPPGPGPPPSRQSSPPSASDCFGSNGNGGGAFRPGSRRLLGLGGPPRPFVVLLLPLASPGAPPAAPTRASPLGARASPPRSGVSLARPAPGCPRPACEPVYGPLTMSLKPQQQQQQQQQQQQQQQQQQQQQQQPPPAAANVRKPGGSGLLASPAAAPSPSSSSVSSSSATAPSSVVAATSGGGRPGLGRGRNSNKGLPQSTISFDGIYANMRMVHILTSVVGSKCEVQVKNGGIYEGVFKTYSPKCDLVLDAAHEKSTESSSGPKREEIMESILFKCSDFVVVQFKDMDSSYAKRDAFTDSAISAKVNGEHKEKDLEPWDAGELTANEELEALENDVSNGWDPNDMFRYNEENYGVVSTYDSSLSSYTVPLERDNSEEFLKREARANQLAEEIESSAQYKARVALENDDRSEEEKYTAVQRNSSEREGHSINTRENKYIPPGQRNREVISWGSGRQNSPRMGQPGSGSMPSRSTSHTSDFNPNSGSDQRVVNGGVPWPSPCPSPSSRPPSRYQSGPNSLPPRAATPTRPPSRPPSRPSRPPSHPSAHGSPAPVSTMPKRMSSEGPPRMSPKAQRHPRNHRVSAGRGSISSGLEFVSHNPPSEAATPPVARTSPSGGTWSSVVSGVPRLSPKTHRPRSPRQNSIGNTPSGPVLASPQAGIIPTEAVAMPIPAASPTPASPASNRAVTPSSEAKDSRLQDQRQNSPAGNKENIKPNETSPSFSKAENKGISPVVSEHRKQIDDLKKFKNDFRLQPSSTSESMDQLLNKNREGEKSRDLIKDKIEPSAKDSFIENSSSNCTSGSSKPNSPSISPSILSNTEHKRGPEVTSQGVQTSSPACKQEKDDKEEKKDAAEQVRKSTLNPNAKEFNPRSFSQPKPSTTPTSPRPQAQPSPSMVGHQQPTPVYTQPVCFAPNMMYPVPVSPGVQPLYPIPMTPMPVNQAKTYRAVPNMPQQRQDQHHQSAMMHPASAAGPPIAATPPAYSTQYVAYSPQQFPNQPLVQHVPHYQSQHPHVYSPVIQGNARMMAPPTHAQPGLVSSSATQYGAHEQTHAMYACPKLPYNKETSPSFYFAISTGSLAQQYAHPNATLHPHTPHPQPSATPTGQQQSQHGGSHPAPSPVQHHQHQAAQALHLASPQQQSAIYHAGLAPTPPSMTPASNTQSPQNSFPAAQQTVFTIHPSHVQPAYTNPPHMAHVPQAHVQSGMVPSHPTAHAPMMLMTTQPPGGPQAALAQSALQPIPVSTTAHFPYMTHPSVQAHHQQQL
`CCOC(=O)N1C(=O)[C@@](c2ccc(Cl)cc2)(C(C)C)N1C(=O)OCC`: the Potency is 31.6 µM (active).

For `CC[C@H](CO)Oc1cc(NCc2ccc(Cl)c(Cl)c2)c2ncn(C(C)C)c2c1`, the Potency was 35.5 µM (active).

On to `O=C(/C=C/c1cccnc1)c1cccc(O)c1`, for which the Potency was 26.7 µM (active).

Take `CN(C)CCNC(=O)c1cccc(-c2cnc3c(NC=O)cc(-c4cccc(F)c4)cn23)c1`: the Potency was 31.6 µM (active).

In the case of `Cc1ccc(-c2cc(-c3ccco3)c3c(N)c(C(=O)NN)oc3n2)cc1`, the Potency entry was “inactive”.

In the case of `CCn1c(C)nc2cc(C(=O)N/N=C(\C)c3ccccc3O)ccc21`, the Potency entry was “inactive”.

Regarding `Cc1cc(NCCCN(C)C)n2c(nc3ccccc32)c1C#N`, the Potency result is “inactive”.

On to `O=C(Nc1cccc(-c2cn3c(n2)SCC3)c1)c1ccc2c(c1)OCO2`, for which the Potency result is “inactive”.

As for `O=C(Nc1nc2c(s1)CN(Cc1ccccc1)CC2)c1c(F)cccc1F`, the Potency entry was “inactive”.

Take `C/C(=N\NC(=O)CN1CCN(c2ccc(F)cc2)CC1)c1ccco1`: the Potency entry was “inactive”.

In the case of `Cc1cc(C(=O)N/N=C/c2cc(Br)ccc2OC(=O)c2ccccc2Cl)[nH]n1`, the Potency result was “inactive”.

`CN(C)C(=S)N=Nc1[nH]c2ccccc2c1O`: the Potency was 1.12 µM (active).

In the case of `CCc1ccc(C(c2ccccc2)c2c(C)[nH]c3ccccc23)s1` (configuration not stated), the Potency was 39.8 µM (active).

Turning to `CCOC(=O)N1CCN(C(=O)c2cn(CC)c3ccc(S(=O)(=O)N4CCCCC4)cc3c2=O)CC1`, the Potency result was “inactive”.

As for `CS(=O)(=O)c1ncc(Cl)c(C(=O)Nc2ccc(N3CCOCC3)cc2)n1`, the Potency was 25.1 µM (active).

Consider `C[C@H]1C(c2ccc(F)cc2)=NN(c2ccccc2)[C@@H]1CO`, for which the Potency result is “inactive”.

For the compound `CC(C)N1CCc2c(sc(NC(=O)Cc3ccccc3)c2C#N)C1`, the Potency entry is “inactive”.

Regarding `CCOC(=O)Cn1cc(/C=C/[N+](=O)[O-])c2ccccc21`, the Potency is 39.8 µM (active).

Turning to `Cc1onc(-c2ccccc2Cl)c1C(=O)Nc1cc(=O)n(C)c(=O)n1C`, the Potency entry was “inactive”.

For the compound `CC12CC3(C)CC(C)(C1)CC(C(=O)NCc1ccccn1)(C2)C3`, the Potency entry is “inactive”.

On to `Cc1ccc(NC(=O)NN2CCOCC2)cc1`, for which the Potency result was “inactive”.

Take `COc1cc(CN2CCC3(CCC(CNC(=O)c4ccccc4)O3)CC2)cc(OC)c1` (configuration not stated): the Potency is 11.2 µM (active).

For `COCCN(CC(=O)NC1CCCCC1)C(=O)/C=C/C(=O)c1ccc(OC)cc1O`, the Potency is 23.8 µM (active).

Take `CN(C)c1ccc(/C=C/c2ccc3ccccc3n2)cc1`: the Potency entry was “inactive”.

For the compound `COc1cccc(C2=CC(c3ccc(OC)c(OC)c3OC)n3ncnc3N2)c1` (configuration not stated), the Potency result was “inactive”.

For `COc1cc(/C=C(\C#N)c2ccccn2)ccc1OCc1ccccc1`, the Potency result is “inactive”.

In the case of `CCO/C(O)=C(\C#N)c1cc(C)c2ccccc2n1`, the Potency result is “inactive”.

Consider `O=[N+]([O-])c1ccc(COc2ncnc3ccccc23)cc1`, for which the Potency entry was “inactive”.

On to `CCOC(=O)c1cc2ccc(OC(=O)c3ccco3)cc2oc1=O`, for which the Potency result was “inactive”.

In the case of `CC1CCN(CCN=C(S)Nc2ccc(Cl)cc2)CC1`, the Potency entry is “inactive”.

`CCOCCCn1c(=N)c(C(=O)NC(C)c2ccccc2)cc2c(=O)n3cc(C)ccc3nc21` (configuration not stated): the Potency entry is “inactive”.

In the case of `NC(=O)c1cccc2cc3ccccc3cc12`, the Potency entry was “inactive”.

Take `CN(C)c1nc(NCc2ccccc2)nc(N/N=C/c2ccc(Cl)cc2Cl)n1`: the Potency entry is “inactive”.

For `Cn1c2ccccc2c2nnc(N/N=C/c3ccc(O)cc3)nc21`, the Potency entry is “inactive”.

Consider `N=c1c(C(=O)NCC2CCCO2)cc2c(=O)n3ccccc3nc2n1C1CCCC1` (configuration not stated), for which the Potency result was “inactive”.

With `O=C(c1cccc(Cl)c1)N1CCC(=O)N(C(COCc2cccc(Cl)c2)Cc2ccccc2)CC1` (configuration not stated), the Potency is 35.5 µM (active).

As to `CN1CCN(c2nc(-c3cccnc3)nc3scc(-c4ccccc4)c23)CC1`, the Potency entry was “inactive”.

With `Cc1ccccc1N1CCN(C2CCCN(C(=O)CSc3ccccn3)C2)CC1` (configuration not stated), the Potency result is “inactive”.

For the compound `CC1CC(C)(C)N=C(S)N1CCC(=O)N1CCN(c2ccccc2)CC1` (configuration not stated), the Potency result is “inactive”.

Take `CCc1cnc(Nc2nc(C(N)Cc3ccc(F)cc3)cs2)nc1` (configuration not stated): the Potency is 25.1 µM (active).

Take `COc1ccc(-c2nnc(SCc3cc(=O)c4cc(C)cc(C)c4[nH]3)n2C)cc1`: the Potency is 17.8 µM (active).

Consider `CC(=O)/C(=N\Nc1ccccc1)Oc1ccc(Br)cc1`, for which the Potency entry was “inactive”.

Regarding `COc1cc(Cn2c(N)c(C#N)c3nc4ccccc4nc32)cc(OC)c1`, the Potency result was “inactive”.

For the compound `CCOc1ccc(CCNC(=O)c2cccc(NC3=NC4CS(=O)(=O)CC4S3)c2)cc1` (configuration not stated), the Potency entry was “inactive”.

For `O=C1OCCN1C(=O)[C@H]1[C@H](c2ccc(Cl)cc2)C(c2ccc(F)cc2)=NN1c1ccccc1`, the Potency entry is “inactive”.

Consider `Cc1cc2nc3c(=O)n(C4CCCCC4)c(=O)[nH]c3nc2cc1N`, for which the Potency entry is “inactive”.

Consider `COC(=O)c1c(NC(=O)c2ccc(S(=O)(=O)N(C)C3CCCCC3)cc2)sc2c1CCN(C)C2`, for which the Potency result is “inactive”.

Consider `COc1ccc(NC(=S)N2CCC(C(=O)c3ccc(Cl)cc3)CC2)cc1`, for which the Potency result was “inactive”.

Consider `CCOC(=O)c1cc2c(=O)n3ccccc3nc2n(C(C)C)/c1=N/C(=O)c1c(-c2ccccc2Cl)noc1C`, for which the Potency result is “inactive”.

In the case of `N#CC1=CN(Cc2ccccc2)C=C(/C=N/Nc2ccccc2)C1`, the Potency result is “inactive”.

On to `C=CCOc1ccc(/C=N\NC(N)=S)cc1`, for which the Potency is 22.4 µM (active).

On to `CCN1CCN(Cc2c(O)ccc3cc(-c4ccc(OC)cc4)c(=O)oc23)CC1`, for which the Potency entry is “inactive”.

Take `Cc1cccn2c(=O)c3cc(C(=O)NCc4cccnc4)c(=N)n(C(C)C)c3nc12`: the Potency result was “inactive”.

Regarding `O=C(Nc1ccc2c(c1)OCO2)c1sc2cc(Cl)ccc2c1Cl`, the Potency result was “inactive”.

With `CCOC(=O)C1CCN(C(=O)c2cc3c(=O)n4ccccc4nc3n2C)CC1`, the Potency entry was “inactive”.

As to `O=C(Nc1ccc(Cl)c(S(=O)(=O)N2CCOCC2)c1)c1ccc(OCC2CCCO2)cc1` (configuration not stated), the Potency was 11.2 µM (active).

Turning to `O=C(Oc1ccc2ccc(=O)oc2c1)c1ccccc1`, the Potency result was “inactive”.

As to `O=C(CCCCCn1c(=S)[nH]c2ccc(N3CCOCC3)cc2c1=O)NCc1ccc2c(c1)OCO2`, the Potency entry is “inactive”.

For the compound `N=C1SC(c2ccccc2)C(=O)N1c1ncc(Cc2ccccc2Cl)s1` (configuration not stated), the Potency was 12.6 µM (active).

For `Cc1cccc(C(=O)N[C@H](C(=O)Nc2ccc(S(=O)(=O)NC3=NCCCCC3)cc2)C(C)C)c1`, the Potency result was “inactive”.

Take `COc1ccccc1C(=O)/C=C/c1ccc(N2CCCCC2)c([N+](=O)[O-])c1`: the Potency was 39.8 µM (active).

`CC(=O)c1ccc(N2CCN(C(=O)COc3ccc4ccccc4c3)CC2)cc1`: the Potency entry was “inactive”.

As for `COCCCNC(=O)c1ccc2c3c(onc13)-c1ccccc1C2=O`, the Potency is 29.9 µM (active).

Consider `C[C@@H]1CN([C@@H](C)CO)C(=O)CCCn2nncc2CO[C@H]1CN(C)Cc1ccc(-c2ccccc2)cc1`, for which the Potency was 28.2 µM (active).

In the case of `O=C(NP(=O)(N1CCOCC1)N1CCOCC1)C1=C(N2CCOCC2)/C(=C\c2ccccc2)CC1`, the Potency result is “inactive”.

For `COc1ccc2sc(-c3ccccc3OC)c(-c3ccc(OCCN(C)C)cc3)c2c1`, the Potency is 39.8 µM (active).

As for `COc1ccc(C=Cc2ccc3ccccc3n2)c(OC)c1`, the Potency entry is “inactive”.

As to `Cc1sc(NC(=O)c2ccco2)nc1-c1ccc2c(c1)CC(C)N2C(=O)C1CC1` (configuration not stated), the Potency was 28.2 µM (active).

As to `CCCCN1C(=O)c2ccc(C(=O)NC3(C)CCS(=O)(=O)C3)cc2C1=O` (configuration not stated), the Potency result was “inactive”.

Take `CCOC(=O)c1c2ccc(OCC(=O)NN)cc2n2ccccc12`: the Potency result is “inactive”.

As to `Cc1ccc(C2C=C(c3ccccc3)Nc3ncnn32)cc1` (configuration not stated), the Potency result was “inactive”.

For the compound `O=S(=O)(Nc1cc2nc3ccccc3nc2n1Cc1ccccc1)c1ccc(Cl)cc1`, the Potency entry is “inactive”.

As to `O=C(CSc1nc(O)c2ccccc2n1)Nc1ccc(N2CCOCC2)c(Cl)c1`, the Potency entry is “inactive”.

In the case of `CCN1CCc2c(C#N)c(N3CCOCC3)nc(NCCO)c2C1`, the Potency entry was “inactive”.

Take `CC(=O)Nc1cc(-c2ccc(N3CCN(C)CC3)cc2)cn2c(-c3ccc(F)cc3)cnc12`: the Potency was 35.5 µM (active).

For `CCOC(=O)c1c(C)oc2c1c(C(c1cccnc1)N1CCOCC1)c(O)c1ccccc12` (configuration not stated), the Potency was 39.8 µM (active).

Take `COc1ccc(OC)c(NC(=O)Nc2nc(C(N)CCc3ccccc3)cs2)c1` (configuration not stated): the Potency is 39.8 µM (active).

As for `COC(=O)C1C2CC3c4[nH]c5cc(OC)ccc5c4CCN3CC2CC(OC2CCCCO2)C1OC` (configuration not stated), the Potency result is “inactive”.

As to `O=C(Cn1c(=O)oc2ccc(Cl)cc21)NC1CCCCC1`, the Potency result was “inactive”.

As to `O=C(OCC1OC(n2cc(Br)c(=O)[nH]c2=O)C(Br)C1O)c1ccccc1` (configuration not stated), the Potency entry is “inactive”.

Consider `O=C(CCCC(=O)NNC(=O)Nc1ccccc1)NNC(=O)Nc1ccccc1`, for which the Potency result was “inactive”.

For the compound `COc1ccc2nc(N3CCC(O)CC3)c(C#N)cc2c1`, the Potency entry was “inactive”.

For the compound `CCN(CC)c1ccc2c(C)cc(=O)oc2c1`, the Potency entry is “inactive”.

For the compound `Cc1ccc(Cl)cc1N1CCN(C(=O)c2cnn(-c3ccc(Cl)cc3)c2C2CCNCC2)CC1`, the Potency is 39.8 µM (active).

As to `O=C1Nc2ccc(S(=O)(=O)NCC3CCCO3)c3cccc1c23` (configuration not stated), the Potency result was “inactive”.

As to `Cn1c(C(=O)NCCN2CCOCC2)cc2c(=O)n3ccccc3nc21`, the Potency entry is “inactive”.

In the case of `COc1ccc(CN(C(=O)COc2ccc(C)c(C)c2)C2CCS(=O)(=O)C2)cc1OC` (configuration not stated), the Potency result is “inactive”.

As for `O=C(Nc1ccccc1)Nc1ccc2ncoc2c1`, the Potency result was “inactive”.

For the compound `Cc1ccc(NC(=O)C2OCCc3ccccc32)cc1C` (configuration not stated), the Potency result is “inactive”.

Take `S=C(c1ccc(-c2ccc(Br)cc2)o1)N1CCOCC1`: the Potency entry is “inactive”.

`CCN(C(=O)COC(=O)c1ccc(OC)c(S(=O)(=O)N(C)Cc2ccccc2)c1)C1CCS(=O)(=O)C1` (configuration not stated): the Potency result was “inactive”.

`N#Cc1c(-c2ccccc2Cl)c2c([nH]c1=O)-c1ccccc1OC2`: the Potency entry was “inactive”.

Regarding `C[C@@H]1CN([C@H](C)CO)C(=O)Cc2cc(NS(=O)(=O)c3ccc(Cl)cc3)ccc2O[C@H]1CN(C)Cc1ccc(C(F)(F)F)cc1`, the Potency is 25.1 µM (active).

With `CCC1CSC(Nc2ccc(C(=O)/C=C/c3ccc(OC)c(OC)c3)cc2)=N1` (configuration not stated), the Potency is 39.8 µM (active).

Regarding `Cc1cc(C(=O)NCCN2CCOCC2)c2ccccc2n1`, the Potency result is “inactive”.

For `CC1(C)CC(=O)c2cnc(N3CCc4ccccc43)nc2C1`, the Potency entry was “inactive”.

Take `O=S(=O)(c1ccc(N2CCC(c3ccc(Cl)cc3)=N2)cc1)N(CCO)CCO`: the Potency result is “inactive”.

In the case of `COc1cccc(CN(C)Cc2cc(=O)oc3cc(O)c(Cl)cc23)c1`, the Potency result is “inactive”.

Regarding `Cc1ccccc1NC(=O)c1ccc(N(Cc2ccccc2)S(C)(=O)=O)cc1`, the Potency was 35.5 µM (active).

`Cc1cccc2cc(C#N)c(NCCNS(=O)(=O)c3ccccc3)nc12`: the Potency result is “inactive”.

As for `CCN(CC)CCCNC(=O)CSc1c2c(nc3cc(Cl)ccc13)CCCC2`, the Potency was 28.2 µM (active).

Consider `CC[C@@H]1CC=C[C@H]2[C@H]1C(=O)N(Cc1ccccc1)[C@H]2c1ccoc1`, for which the Potency was 35.5 µM (active).
